{
  "source": "PubChem BioAssay (NCI)",
  "note": "About 79,000 compounds went through this panel and 15% of them were active in at least one assay; those are over-represented in the sample as a whole. Unmarked numbers belong to inactive results. Rule as the data show it: active = growth inhibition above about 70%; inactive = the rest.",
  "data": [
    {"experiment": "NCI Yeast Anticancer Drug Screen. Data for the bub3 strain (AID 167)", "settings": "S. cerevisiae bub3 mutant strain, at 1.2 µM, hits give high values", "in_short": "(§1)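 Growth of a checkpoint-deficient yeast mutant is measured after compound exposure. Values represent inhibition relative to vehicle.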", "units": {"growth inhibition": "%"}, "values": [
      {"smiles": "CCOP(=O)(OCC)C(Cc1ccccc1)N=C(c1ccccc1)c1ccccc1", "note": "(stereo not drawn)", "growth inhibition": -35},
      {"smiles": "CCc1ncnc2cc(OCC3CO3)c(OC)cc12", "note": "(stereo not drawn)", "growth inhibition": 17},
      {"smiles": "CCOC(=O)[C@H]1Nc2ccccc2C2c3ccccc3CC21", "note": "(stereo partly drawn)", "growth inhibition": -4},
      {"smiles": "O=CNc1ccc2c(c1)C(=O)c1ccccc1-2", "growth inhibition": 9},
      {"smiles": "CCOc1ccc2c(c1)c(CC(=O)O)cn2C", "growth inhibition": -10},
      {"smiles": "OC1CSCCCSCCSCCCSC1", "growth inhibition": -8},
      {"smiles": "N#Cc1c(N)[nH]c2ccc(Sc3ccccc3)cc12", "growth inhibition": -5},
      {"smiles": "Cc1ccc(-c2ccc(Nc3c4ccccc4nc4ccccc34)cc2)cn1", "growth inhibition": -5},
      {"smiles": "c1ccc2c(c1)NC(NC1Nc3ccccc3N1)N2", "growth inhibition": -2},
      {"smiles": "OC(COc1cccc2ccccc12)CN1CCOCC1", "note": "(stereo not drawn)", "growth inhibition": 8},
      {"smiles": "CCC/C(Cl)=N\\OC(=O)Nc1ccc(Br)cc1", "growth inhibition": 1},
      {"smiles": "COc1ccc(/C=C2\\SC(=S)N(/C=C/c3nc4ccccc4[nH]c3=O)C2=O)cc1OC", "growth inhibition": 4},
      {"smiles": "O=C(NNc1ccnc2cc(Cl)ccc12)/C(=C\\c1ccccc1Cl)NC(=O)c1ccccc1", "growth inhibition": 0},
      {"smiles": "CSC1=NNC(SC)=NN1", "growth inhibition": -12},
      {"smiles": "Cc1c(C2=C(Br)C(=O)N(C)C2=O)c(=O)n(C)c(=O)n1C", "growth inhibition": 1},
      {"smiles": "NCCNc1ccc(NCCN)c2c1C(=O)c1c(O)ccc(O)c1C2=O", "growth inhibition": 0},
      {"smiles": "Cn1c(=O)c(-c2ccccc2)c(N=[N+]=[N-])c2ccccc21", "growth inhibition": 26},
      {"smiles": "CCCCCCCCCCCCCCCCCCOCC(O)COP(=O)(O)OCC1OC(n2cc(F)c(=O)[nH]c2=O)CC1O", "note": "(stereo not drawn)", "growth inhibition": 14},
      {"smiles": "CCS(=O)(=O)c1ccc(/C=C/C=N/NC(=S)NCC(C)C)cc1", "growth inhibition": 3},
      {"smiles": "CCC(=O)Oc1c(Cl)cc(Cl)c2ccccc12", "growth inhibition": -4},
      {"smiles": "COc1cc2c3c(cccc3c1)C(=O)N(CCN(C)C)C2=O", "growth inhibition": -13},
      {"smiles": "CN(C)c1ccc(C(C#N)=C(C#N)C#N)cc1", "growth inhibition": -10},
      {"smiles": "O=C(CCCN1CCC2(CC1)CC(=O)N(N1CCCCCC1)C2=O)c1ccc(F)cc1", "growth inhibition": 40},
      {"smiles": "O=C1C2C(C(=O)N1c1ccc(OCc3ccccc3)cc1)C1c3ccccc3C2C2CCCCN21", "note": "(stereo not drawn)", "growth inhibition": -4},
      {"smiles": "CCN(CC)CCC(=O)c1ccc(Oc2ccc(F)cc2)cc1", "growth inhibition": 35},
      {"smiles": "O=Nc1c(NO)ccc2nn(-c3ccccc3)nc12", "growth inhibition": 3},
      {"smiles": "CC(=O)SCCC[Si](C)(C)CCCSC(C)=O", "growth inhibition": -1},
      {"smiles": "O=C(O)C1CCCCC1c1c2ccc(=O)c(O)c-2oc2c(O)c(O)ccc12", "note": "(stereo not drawn)", "growth inhibition": 0},
      {"smiles": "Cc1ccc(NN(NC(=O)OC(C)C)C(=O)OC(C)C)cc1", "growth inhibition": -5},
      {"smiles": "O=C1c2ccccc2C(=O)c2cc(CBr)ccc21", "growth inhibition": 1},
      {"smiles": "Cc1c(C(Cc2ccccc2N(C)C(=O)/C=C\\C(=O)O)c2c[nH]c3ccccc23)c2ccccc2n1C", "note": "(stereo not drawn)", "growth inhibition": -9},
      {"smiles": "CC(C)/C(Cl)=N\\OC(=O)Nc1ccc(F)cc1", "growth inhibition": 13},
      {"smiles": "O=C1OC(=O)C2CCCC3CCCC1C32", "note": "(stereo not drawn)", "growth inhibition": 28},
      {"smiles": "CCOC(=O)C(NC(=O)c1ccccc1)(N1CCN(c2cc3c(cc2F)c(=O)c(C(=O)O)cn3C2CC2)CC1)C(F)(F)F", "note": "(stereo not drawn)", "growth inhibition": -1},
      {"smiles": "COc1ccc(NC(=S)N/N=C(\\c2ccccc2)c2ccccn2)cc1", "growth inhibition": -6},
      {"smiles": "C=CCC1=C(C)C(OC(=O)/C=C/c2ccccc2)CC1=O", "note": "(stereo not drawn)", "growth inhibition": 7},
      {"smiles": "NNc1c(F)c(F)cc(F)c1F", "growth inhibition": -11},
      {"smiles": "COP(=O)(OC)/C(=C\\C1=CN(C(c2ccccc2)(c2ccccc2)c2ccccc2)CN1)NC=O", "growth inhibition": -27},
      {"smiles": "COC(=O)c1cc(-c2ccc(C)cc2)[nH]c(=O)c1C#N", "growth inhibition": -8}
    ]},
    {"experiment": "NCI Yeast Anticancer Drug Screen. Data for the bub3 strain (AID 167)", "settings": "S. cerevisiae bub3 mutant strain, at 3.7 µM, hits give high values", "in_short": "as §1", "units": {"growth inhibition": "%"}, "values": [
      {"smiles": "CCOP(=O)(OCC)C(Cc1ccccc1)N=C(c1ccccc1)c1ccccc1", "note": "(stereo not drawn)", "growth inhibition": -35},
      {"smiles": "CCc1ncnc2cc(OCC3CO3)c(OC)cc12", "note": "(stereo not drawn)", "growth inhibition": -7},
      {"smiles": "CCOC(=O)[C@H]1Nc2ccccc2C2c3ccccc3CC21", "note": "(stereo partly drawn)", "growth inhibition": 11},
      {"smiles": "O=CNc1ccc2c(c1)C(=O)c1ccccc1-2", "growth inhibition": 0},
      {"smiles": "CCOc1ccc2c(c1)c(CC(=O)O)cn2C", "growth inhibition": 0},
      {"smiles": "OC1CSCCCSCCSCCCSC1", "growth inhibition": 0},
      {"smiles": "N#Cc1c(N)[nH]c2ccc(Sc3ccccc3)cc12", "growth inhibition": -6},
      {"smiles": "Cc1ccc(-c2ccc(Nc3c4ccccc4nc4ccccc34)cc2)cn1", "growth inhibition": -45},
      {"smiles": "c1ccc2c(c1)NC(NC1Nc3ccccc3N1)N2", "growth inhibition": -4},
      {"smiles": "OC(COc1cccc2ccccc12)CN1CCOCC1", "note": "(stereo not drawn)", "growth inhibition": 25},
      {"smiles": "CCC/C(Cl)=N\\OC(=O)Nc1ccc(Br)cc1", "growth inhibition": 17},
      {"smiles": "COc1ccc(/C=C2\\SC(=S)N(/C=C/c3nc4ccccc4[nH]c3=O)C2=O)cc1OC", "growth inhibition": 4},
      {"smiles": "O=C(NNc1ccnc2cc(Cl)ccc12)/C(=C\\c1ccccc1Cl)NC(=O)c1ccccc1", "growth inhibition": 14},
      {"smiles": "CSC1=NNC(SC)=NN1", "growth inhibition": 6},
      {"smiles": "Cc1c(C2=C(Br)C(=O)N(C)C2=O)c(=O)n(C)c(=O)n1C", "growth inhibition": 4},
      {"smiles": "NCCNc1ccc(NCCN)c2c1C(=O)c1c(O)ccc(O)c1C2=O", "growth inhibition": 23},
      {"smiles": "Cn1c(=O)c(-c2ccccc2)c(N=[N+]=[N-])c2ccccc21", "growth inhibition": 26},
      {"smiles": "CCCCCCCCCCCCCCCCCCOCC(O)COP(=O)(O)OCC1OC(n2cc(F)c(=O)[nH]c2=O)CC1O", "note": "(stereo not drawn)", "growth inhibition": 28},
      {"smiles": "CCS(=O)(=O)c1ccc(/C=C/C=N/NC(=S)NCC(C)C)cc1", "growth inhibition": 4},
      {"smiles": "CCC(=O)Oc1c(Cl)cc(Cl)c2ccccc12", "growth inhibition": -6},
      {"smiles": "COc1cc2c3c(cccc3c1)C(=O)N(CCN(C)C)C2=O", "growth inhibition": -12},
      {"smiles": "CN(C)c1ccc(C(C#N)=C(C#N)C#N)cc1", "growth inhibition": -5},
      {"smiles": "O=C(CCCN1CCC2(CC1)CC(=O)N(N1CCCCCC1)C2=O)c1ccc(F)cc1", "growth inhibition": 41},
      {"smiles": "O=C1C2C(C(=O)N1c1ccc(OCc3ccccc3)cc1)C1c3ccccc3C2C2CCCCN21", "note": "(stereo not drawn)", "growth inhibition": -8},
      {"smiles": "CCN(CC)CCC(=O)c1ccc(Oc2ccc(F)cc2)cc1", "growth inhibition": 46},
      {"smiles": "O=Nc1c(NO)ccc2nn(-c3ccccc3)nc12", "growth inhibition": 45},
      {"smiles": "CC(=O)SCCC[Si](C)(C)CCCSC(C)=O", "growth inhibition": 3},
      {"smiles": "O=C(O)C1CCCCC1c1c2ccc(=O)c(O)c-2oc2c(O)c(O)ccc12", "note": "(stereo not drawn)", "growth inhibition": 6},
      {"smiles": "Cc1ccc(NN(NC(=O)OC(C)C)C(=O)OC(C)C)cc1", "growth inhibition": -3},
      {"smiles": "O=C1c2ccccc2C(=O)c2cc(CBr)ccc21", "growth inhibition": 0},
      {"smiles": "Cc1c(C(Cc2ccccc2N(C)C(=O)/C=C\\C(=O)O)c2c[nH]c3ccccc23)c2ccccc2n1C", "note": "(stereo not drawn)", "growth inhibition": -6},
      {"smiles": "CC(C)/C(Cl)=N\\OC(=O)Nc1ccc(F)cc1", "growth inhibition": 22},
      {"smiles": "O=C1OC(=O)C2CCCC3CCCC1C32", "note": "(stereo not drawn)", "growth inhibition": 66},
      {"smiles": "CCOC(=O)C(NC(=O)c1ccccc1)(N1CCN(c2cc3c(cc2F)c(=O)c(C(=O)O)cn3C2CC2)CC1)C(F)(F)F", "note": "(stereo not drawn)", "growth inhibition": 2},
      {"smiles": "COc1ccc(NC(=S)N/N=C(\\c2ccccc2)c2ccccn2)cc1", "growth inhibition": 4},
      {"smiles": "C=CCC1=C(C)C(OC(=O)/C=C/c2ccccc2)CC1=O", "note": "(stereo not drawn)", "growth inhibition": 20},
      {"smiles": "NNc1c(F)c(F)cc(F)c1F", "growth inhibition": -18},
      {"smiles": "COP(=O)(OC)/C(=C\\C1=CN(C(c2ccccc2)(c2ccccc2)c2ccccc2)CN1)NC=O", "growth inhibition": -41},
      {"smiles": "COC(=O)c1cc(-c2ccc(C)cc2)[nH]c(=O)c1C#N", "growth inhibition": -6}
    ]}
  ]
}
